Screening data (PubChem BioAssay)
Calb FLC: C. albicans growth inhibition with fluconazole, primary screen, CaCi-2 strain, Alamar Blue fluorescence | AID 1979, 2009 | 300,000 compounds, 0.57% hits | C. albicans CaCi-2 (fluconazole-resistant clinical isolate) + fluconazole, 48 h | growth inhibition, % (concentration not given with the values);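 active = growth inhibition above about 58% in most replicates, limit read from the data, passing the limit was not always enough; inconclusive = exactly half the replicates above a set limit; inactive = most replicates below a set limit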;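 note: all wells also contain fluconazole at 8 µg/ml as a sub-toxic cotreatment; 0% = median of DMSO wells and 100% = median of geldanamycin control wells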
Mdm2 MdmX PPI: inhibitors of human Mdm2-MdmX association, primary screen, cell-based, luminescence, split luciferase, SaOS-2, uHTS; SaOS-2 split-luciferase Mdm2/MdmX complementation; inhibition, % at 8 µM; 330,000 compounds, 3% hits;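 active = inhibition of at least 50% at 8 µM in the primary screen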
MPTP inh: mitochondrial permeability transition pore inhibitors, primary screen, biochemical, isolated mouse mitochondria, absorbance | Ca2+ swelling absorbance, 30 min | inhibition, % at 10 µM | 360,000 compounds, 1.4% hits;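 active = inhibition of 50% or more, scaled per plate between neutral and stimulator controls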;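 note: 0% = DMSO wells given calcium and 100% = 1 mM EGTA wells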
CSC inhib: cancer stem cell viability inhibitors, primary screen, luminescence. cancer stem cell-like cells viability. inhibition, % at 7.5 µM. 300,000 compounds, 1.1% hits; in the data active = inhibition above about 75%; inconclusive = no clear call, values can overlap the other calls; tested in HMLE shEcad cells
Beta apoptosis: inhibitors of cytokine-induced beta cell apoptosis, primary screen, luminescence | INS-1E cytokine-induced death, ATP luminescence, 48 h; percent of positive-control rescue, neutral wells zero | protection from apoptosis, % (concentration not given with the values) | 300,000 compounds, 0.8% hits | AID 435005, 2010;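 active = Every replicate reaches about 75%, or at least half do and their mean reaches it too, limit read from the data; inconclusive = At least half of replicates reach the limit but their mean does not; inactive = Under half of replicates reach the limit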;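 note: 0% = cytokine-treated negative control wells and 100% = positive control rescue; higher means more ATP so stronger rescue from cytokine killing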
Mdm2-MdmX conf: Mdm2-MdmX complex disruptors, retested hits, confirmation, luminescence, single concentration; shares compounds with Mdm2 MdmX PPI; inhibition, % at 8 µM; 10,000 compounds, 55% hits; AID 489028, 2010; Mdm2-MdmX binding, luminescent assay; in the data active = inhibition above about 40%
FLuc counter: full-length luciferase signal inhibition, confirmation, counter-screen for Mdm2/MdmX interaction inhibitor project, cell-based, single concentration, SaOS-2; shares compounds with Mdm2 MdmX PPI; SaOS-2 full-length luciferase counterscreen, luminescence; inhibition, % at 8 µM; 6,200 compounds, 77% hits;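 active = mean inhibition at 8 µM reaching about 37%, which flags the compound as non-specific, limit read from the data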;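 note: p53-null SaOS-2 cells with luciferase driven by a doxycycline-inducible promoter; compound on cells about two nights before reading with doxycycline added after day one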
Active calls of the source: *; ? = inconclusive; . = no result given. Rows were chosen to be rich in hits. Some 4.8% of all compounds tested hit in one or more screens of this group.

SMILES | Calb FLC | Mdm2 MdmX PPI | MPTP inh | CSC inhib | Beta apoptosis | Mdm2-MdmX conf | FLuc counter
COc1ccc(NC(=O)C2CCCCC2)cc1S(=O)(=O)N1CCOCC1 | . | 17 | 2 | -6 | 3 | . | .
COc1ccc(N=c2oc3c(OC)cccc3cc2C(=O)NCc2ccco2)c(OC)c1 | 12 | 68* | 5 | 29 | 29 | -10 | .
Cc1ccc(OCC(=O)NN=C2C3CC4CC(C3)CC2C4)cc1 | . | 10 | -2 | . | -3 | . | .
C/C(=N\NC(=O)CCCNc1ccc(C)cc1)c1ccccn1 | -3 | 62* | 0 | 34 | 54 | 55* | 47*
CN(CCCC(=O)NCCc1ccccc1)S(=O)(=O)c1ccc([N+](=O)[O-])cc1 | 0 | 13 | -1 | -6 | 0 | . | .
COc1cc(/C=N/NC(=S)Nc2cccc(S(=O)(=O)N(C)C)c2)cc(OC)c1O | ? | 13 | 4 | -9 | -3 | . | .
CCCOc1ccccc1/C=C1\SC(N2CCCCC2)=NC1=O | -5 | 86* | 0 | 24 | . | 62* | 64*
C=C(C(=O)c1ccccc1)C(c1ccccc1)C(C)C(=O)c1ccccc1 (stereo not drawn) | -3 | 92* | 1 | 111* | . | 63* | 44*
COC(=O)c1ccccc1NC(=O)c1c(O)c2c([nH]c1=O)CCCC2 | 1 | 56* | 1 | 6 | 0 | 11 | .
Cc1ccccc1-c1nc(CN2CCC(C(=O)O)CC2)c(C)o1 | -4 | 7 | -1 | -10 | -1 | . | .
O=c1cc(CN2CCN(c3ccccc3)CC2)c2cc(O)c(-c3ccccc3)cc2o1 | -29 | 73* | 2 | -2 | 17 | 10 | .
O=C(O)C1=CC(=C(c2ccc(O)c(C(=O)O)c2)c2ccc(O)c(C(=O)O)c2)C=CC1=O | . | . | . | -14 | 0 | . | .
Cc1[nH]nc2c1-c1nc3ccccc3nc1C(C)(C)C2 | 39 | 50* | 1 | . | -8 | 27 | .
Cc1cccc(C)c1NC(=O)C1(C)CN(S(C)(=O)=O)CC(=O)N1CC(F)(F)F (stereo not drawn) | . | . | 0 | . | . | . | .
COC(=O)c1ccc(Cn2c(O)c(N=O)c3ccccc32)o1 | 2 | 27 | 0 | 0 | -3 | . | .
O=C(N/N=C/c1ccncc1)c1cccc([N+](=O)[O-])c1 | 0 | -31 | . | -5 | 2 | . | .
CCCCCCCCN1C(=O)[C@H](CC(=O)NCc2cccc3ccccc23)C[C@@]2(C(=O)OC)CC(C)(C)CC=C12 | . | . | 1 | . | . | . | .
O=C(CC(=O)c1ccccc1)Nc1cccc([N+](=O)[O-])c1 | . | . | 18 | . | . | . | .
Cc1cccc(OCc2nnc(SC(C)C(=O)Nc3ccc(N4CCOCC4)cc3)o2)c1 (stereo not drawn) | . | 11 | -1 | . | -7 | . | .
Cc1cc(-c2nnc(SCC(=O)NC3CC3)n2C(C)C)cs1 | -4 | 14 | 0 | -13 | -7 | . | .
CCCCN1CC(N2CCCCC2)CS1(=O)=O (stereo not drawn) | . | . | -1 | . | . | . | .
CSc1ccccc1NC(=O)C1(C)CCN1C(=O)Cc1ccc(-c2ccccc2)cc1 (stereo not drawn) | . | . | 0 | . | . | . | .
CCOC(=O)C1CCCN(C(=O)CCn2nnnc2CN2CCOCC2)C1 (stereo not drawn) | 32 | -2 | -1 | 4 | -3 | . | .
CCOC(=O)[C@]12CCCC=C1N(CCC1=CCCCC1)C(=O)[C@H](CC(=O)NCCCN1CCCC1=O)C2 | . | . | 0 | . | . | . | .
O=[N+]([O-])c1ccc2ncnc(N3CCN(Cc4ccc5c(c4)OCO5)CC3)c2c1 | -113 | 74* | 10 | -13 | 16 | 65* | 24
SMILES | Calb FLC | Mdm2 MdmX PPI | MPTP inh | CSC inhib | Beta apoptosis | Mdm2-MdmX conf | FLuc counter
O=C(CCl)Nc1ccc(Oc2cnc3ccccc3n2)cc1 | -1 | 67* | 3 | 0 | -4 | 49* | 14
COc1cc(/C=N/O)ccc1OCc1ccc(C(=O)O)cc1 | -8 | 83* | 0 | -10 | -1 | 78* | 21
COc1ccc2[nH]c3c(c2c1)CCN1C(=O)C(CC(=O)NCCCN(C)C)C[C@H](C(=O)N2CCCCC2)[C@@]31CCc1ccccc1 (stereo partly drawn) | . | 33 | -2 | . | . | . | .
O=c1ncccn1C1OC(CO)C(O)C1O (stereo not drawn) | . | . | 0 | . | . | . | .
O=C(Cc1cccc([N+](=O)[O-])c1)Nc1ccccc1 | . | . | -2 | . | . | . | .
CCC(=O)N1CCC(C)(C(=O)Nc2nccc3ccccc23)C1 (stereo not drawn) | . | . | 0 | . | . | . | .
CCCCn1c(=N)n(CCOc2ccc(C)cc2)c2ccccc21 | -15 | 63* | 13 | 12 | 25 | 38 | 63*
C=CCN=C1NN=C(c2cc(C)n(CC=C)c2C)CS1 | -20 | 87* | 1 | 18 | 2 | 89* | 50*
Cc1ccc(C)c(CN2C(=O)c3ccccc3S(=O)c3ccc(C(=O)N4CCN(c5ccccn5)CC4)cc32)c1 (stereo not drawn) | 17 | 99* | 5 | 52 | 8 | 89* | 54*
COc1ccc2c(Cn3cnc4cc([N+](=O)[O-])ccc4c3=O)cc(=O)oc2c1 | 0 | 60* | 1 | 65 | 2 | 73* | 20
O=C(Nc1ccc(-c2csc(Nc3cccc(C(F)(F)F)c3)n2)cc1)c1cc([N+](=O)[O-])cc(C(F)(F)F)c1 | -1 | 68* | 3 | 88* | 111* | 7 | .
CCOc1ncccc1C(=O)OC(C)C(=O)Nc1ccc(N2CCOCC2)cc1 (stereo not drawn) | . | -6 | 1 | -10 | -1 | . | .
COc1ccc(OC)c(Nc2nc(N)c([N+](=O)[O-])c(NCc3ccccc3)n2)c1 | 0 | 85* | 5 | 16 | 12 | 22 | .
Oc1c(Cl)cc(Cl)cc1C=Nc1ccc2c(c1)OCCO2 | -29 | 36 | 3 | -7 | -3 | . | .
O=C(NCc1ccco1)c1cccc2c1C(=O)c1ccc(/C=C/c3ccccc3)cc1S2(=O)=O | . | 53* | -1 | 44 | 10 | 47* | 69*
CC(C)(C)C(=O)NC(=S)Nc1cc(C(F)(F)F)ccc1N1CCOCC1 | -9 | 7 | -3 | -3 | -4 | . | .
CCCCCCCCCCOC(=O)Cn1c(COc2ccc(Cl)cc2)[n+](C)c2ccccc21 | ? | 78* | 0 | 109* | 122* | 74* | 59*
CN(C)c1ccc(CNCCC(Cc2ccccc2)c2ccco2)cc1 (stereo not drawn) | -28 | 52* | 39 | 13 | 30 | 30 | .
O=C(NNC(=O)c1cccc2ccccc12)c1ccc(-c2ccccc2)cc1 | -1 | -18 | 34 | 13 | -4 | . | .
CC(C)c1nc2sc3c(NCc4ccco4)ncnc3c2c2c1COC(C)(C)C2 | 12 | 53* | 2 | 61 | 2 | 33 | .
COc1cccc(/C=C2\SC(=S)N(CCCC(=O)N3CCCCC3CCO)C2=O)c1 (stereo not drawn) | 2 | 78* | -2 | 23 | -38 | 61* | 21
